Experimental data taken from PubChem BioAssay.
Calls of active or inactive are those of the source.

Experiments:
[1] = E. coli DRC41 culture turbidity changes, primary screen, E. coli filamentation inducer project, strain DRC41, OD650, 48 h (AID 1152);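 further: E. coli MC1000 strain DRC41 lacking acrAB efflux pump and sulA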; conditions: E. coli DRC41 (acrAB sulA), higher = more signal, called active from +8 up or from −8 down
[2] = small-molecule binders of probe aLefty1, primary screen, biochemical, small-molecule microarray, 635/667 nm fluorescence (AID 1153); conditions: higher = more signal;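 further: score merges spot fluorescence with signal-to-noise ratio from the scanned slide images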
[3] = PSAC antagonists in infected red cells, primary screen, cell-based, P. falciparum Indochina, OD700, 1 h (AID 1154); conditions: P. falciparum Indochina infected RBC osmotic lysis, higher = more signal, called active from +8 up or from −8 down
[4] = PSAC antagonists in infected red cells, primary screen, cell-based, P. falciparum Indochina, OD700, 2 h (AID 1155);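 further: lysis reports solute entry through the parasite surface anion channel PSAC; channel blockers reduce lysis of infected cells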; conditions: P. falciparum Indochina infected erythrocytes, osmotic lysis OD700; higher = more signal, called active from +8 up or from −8 down
[5] = osmotic lysis modulators in infected erythrocytes, primary screen, PSAC antagonist project, cell-based, P. falciparum Indochina, OD700, 3 h (AID 1156); conditions: higher = more signal, called active from +8 up or from −8 down
[6] = PSAC antagonists in infected red cells, primary screen, cell-based, P. falciparum Indochina, OD700, 18 h (AID 1157); conditions: P. falciparum Indochina infected erythrocytes, osmotic lysis OD700, 18 h; higher = more signal, called active from +8 up or from −8 down
[7] = modulators of S6 phosphorylation in cells, primary screen, cell-based, A549, cytoblot, luminescence, serum-stimulated (AID 1158); conditions: A549 phospho-S6 cytoblot, 5 h, higher = more signal;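 further: serum-stimulated A549 lung adenocarcinoma cells; signal is phosphorylated S6 detected by cytoblot immunostaining with HRP secondary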
[8] = target: NADPH oxidase 2 (Homo sapiens) (UniProt P04839); assay: NOX2-dependent H2O2 signal modulators, primary screen, NOX inhibitor project, cell-based, HEK293-NOX2, PMA-stimulated, Amplex Red fluorescence (AID 1159); conditions: 45 min, higher = more signal, called active from +8 up or from −8 down; further: test concentration not given here
Sequence of NADPH oxidase 2 (Homo sapiens) (P04839 whole entry, looked up): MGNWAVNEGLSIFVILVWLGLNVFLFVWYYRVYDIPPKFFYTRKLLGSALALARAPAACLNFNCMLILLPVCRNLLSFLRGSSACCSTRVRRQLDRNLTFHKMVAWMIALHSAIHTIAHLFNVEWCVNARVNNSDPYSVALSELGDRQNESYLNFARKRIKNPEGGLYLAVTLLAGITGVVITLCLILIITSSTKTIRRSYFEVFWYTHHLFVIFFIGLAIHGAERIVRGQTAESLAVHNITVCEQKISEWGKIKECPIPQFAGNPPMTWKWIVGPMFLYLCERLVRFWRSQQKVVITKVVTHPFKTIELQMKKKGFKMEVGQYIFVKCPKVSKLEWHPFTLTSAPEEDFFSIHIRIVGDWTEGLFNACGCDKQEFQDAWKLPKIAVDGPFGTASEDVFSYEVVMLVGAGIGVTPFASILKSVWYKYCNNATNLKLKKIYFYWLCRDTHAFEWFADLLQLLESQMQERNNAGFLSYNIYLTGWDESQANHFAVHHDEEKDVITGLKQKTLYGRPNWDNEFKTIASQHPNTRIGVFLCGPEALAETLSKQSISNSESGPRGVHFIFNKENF

[9] = target: NADPH oxidase 4 (Homo sapiens) (UniProt Q9NPH5); assay: NOX4-dependent H2O2 signal modulators, primary screen, NOX inhibitor project, cell-based, HEK293-NOX4, tetracycline-induced, Amplex Red fluorescence (AID 1160); conditions: 45 min, higher = more signal, called active from +8 up or from −8 down
Sequence of NADPH oxidase 4 (Homo sapiens) (Q9NPH5 whole entry, looked up): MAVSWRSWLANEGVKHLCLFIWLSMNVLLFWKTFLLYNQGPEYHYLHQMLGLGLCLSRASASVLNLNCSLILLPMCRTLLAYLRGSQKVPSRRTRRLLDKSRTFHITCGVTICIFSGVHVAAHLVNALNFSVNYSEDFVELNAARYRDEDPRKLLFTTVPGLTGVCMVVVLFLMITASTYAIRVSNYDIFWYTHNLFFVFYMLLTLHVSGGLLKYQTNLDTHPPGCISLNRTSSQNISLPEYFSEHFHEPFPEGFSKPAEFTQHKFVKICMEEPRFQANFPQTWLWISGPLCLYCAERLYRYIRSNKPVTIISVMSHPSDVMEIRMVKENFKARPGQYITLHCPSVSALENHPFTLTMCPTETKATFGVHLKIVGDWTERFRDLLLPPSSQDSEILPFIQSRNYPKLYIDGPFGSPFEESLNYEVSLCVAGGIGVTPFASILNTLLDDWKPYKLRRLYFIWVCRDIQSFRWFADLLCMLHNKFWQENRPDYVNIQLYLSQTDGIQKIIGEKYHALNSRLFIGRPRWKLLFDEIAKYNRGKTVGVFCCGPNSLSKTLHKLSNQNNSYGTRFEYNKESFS

[10] = target: NADPH oxidase 5 (Homo sapiens) (UniProt Q96PH1); assay: NOX5-dependent H2O2 signal modulators, primary screen, NOX inhibitor project, cell-based, HEK293-NOX5, Amplex Red fluorescence (AID 1161); conditions: HEK293-NOX5, ionomycin, 45 min, higher = more signal
Sequence of NADPH oxidase 5 (Homo sapiens) (Q96PH1 whole entry, looked up): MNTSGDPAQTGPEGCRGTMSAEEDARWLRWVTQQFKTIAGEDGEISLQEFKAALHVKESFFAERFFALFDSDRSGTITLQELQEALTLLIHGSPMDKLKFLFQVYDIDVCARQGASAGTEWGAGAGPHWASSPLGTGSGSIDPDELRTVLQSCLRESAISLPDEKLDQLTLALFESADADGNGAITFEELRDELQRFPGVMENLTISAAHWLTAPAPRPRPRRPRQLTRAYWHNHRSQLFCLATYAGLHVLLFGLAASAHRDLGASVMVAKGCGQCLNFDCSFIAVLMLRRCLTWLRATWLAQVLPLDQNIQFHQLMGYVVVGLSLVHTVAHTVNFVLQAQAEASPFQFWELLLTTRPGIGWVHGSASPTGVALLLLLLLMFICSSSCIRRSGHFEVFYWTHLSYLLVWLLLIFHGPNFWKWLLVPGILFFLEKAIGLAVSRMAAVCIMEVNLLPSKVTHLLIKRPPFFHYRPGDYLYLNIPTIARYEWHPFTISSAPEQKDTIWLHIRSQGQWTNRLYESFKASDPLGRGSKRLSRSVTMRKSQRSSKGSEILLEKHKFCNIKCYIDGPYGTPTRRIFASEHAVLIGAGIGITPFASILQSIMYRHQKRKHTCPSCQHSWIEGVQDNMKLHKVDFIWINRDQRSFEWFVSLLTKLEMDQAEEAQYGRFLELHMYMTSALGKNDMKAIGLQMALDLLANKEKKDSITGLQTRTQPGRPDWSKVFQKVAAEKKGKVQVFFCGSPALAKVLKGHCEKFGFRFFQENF

[11] = A549 cell viability effects, profiling panel, calcein-AM fluorescence, 48 h, basal (AID 1162); conditions: higher = more signal; further: test concentration not given here
[12] = adipocyte viability effects, profiling panel, cell-based, 3T3-L1 adipocytes, calcein-AM fluorescence, 48 h, basal (AID 1163); conditions: 3T3-L1 adipocytes viability, higher = more signal; further: test concentration not given here
[13] = HepG2 cell viability effects, profiling panel, calcein-AM fluorescence, 48 h, basal (AID 1164); conditions: higher = more signal; further: test concentration not given here
[14] = MM1S cell viability effects, profiling panel, calcein-AM fluorescence, 48 h, basal (AID 1165); conditions: higher = more signal;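 further: viability of MM1S multiple myeloma cells under basal unstimulated conditions; test concentration not given here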
[15] = basal RPMI8226 viability, no added stimulus, profiling panel, cell-based, calcein-AM fluorescence, 48 h, PK04 Diversity Set (AID 1166); conditions: RPMI8226 myeloma viability, higher = more signal;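 further: cells grown under basal conditions without added stimulus; test concentration not given here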
[16] = basal HepG2 mitochondrial membrane potential changes, profiling panel, cell-based, JC-1 fluorescence, 24 h, 100 nL compound (AID 1167); conditions: higher = more signal; further: test concentration not given here
[17] = basal 3T3-L1 adipocyte mitochondrial potential changes, profiling panel, cell-based, JC-1 fluorescence, 3T3-L1 adipocytes, 24 h, 100 nL compound (AID 1168); conditions: JC-1 mitochondrial fluorescence, higher = more signal, called active from +8 up or from −8 down; further: test concentration not given here
[18] = basal RPMI8226 mitochondrial membrane potential changes, profiling panel, cell-based, JC-1 fluorescence, 24 h, 100 nL compound (AID 1169); conditions: RPMI8226 myeloma, JC-1 mitochondrial potential fluorescence, higher = more signal; further: test concentration not given here
[19] = basal MM1S mitochondrial membrane potential changes, profiling panel, cell-based, JC-1 fluorescence, 24 h, 100 nL compound (AID 1170); conditions: higher = more signal; further: test concentration not given here
[20] = A549 lung cancer cell viability effects, profiling panel, resazurin fluorescence, 24 h, PK04 Diversity Set (AID 1171); conditions: higher = more signal, called active from +8 up or from −8 down; further: test concentration not given here

SMILES	z-score [1]	composite z-score [2]	z-score [3]	z-score [4]	z-score [5]	z-score [6]	z-score [7]	z-score [8]	z-score [9]	z-score [10]	z-score [11]	z-score [12]	z-score [13]	z-score [14]	z-score [15]	z-score [16]	z-score [17]	z-score [18]	z-score [19]	z-score [20]
C=CC[C@@]12N=C(c3ccc(OCCCO)cc3)O[C@@H]1c1ccccc1N(CCS(=O)(=O)c1ccccc1)C2=O	-0.309 (inactive)	0.199	33.3 (active)	28.5 (active)	3.7 (inactive)	8.56 (active)	0.766	-1.55 (inactive)	0.599 (inactive)	-1.91	0.4	0.962	1.05	-1.41	-1.02	0.381	2.23 (inactive)	-0.899	-1.22	-1.54 (inactive)
C[C@@H]1ON(c2ccc(C(=O)OC(C)(C)C)cc2)[C@H](c2ccc(Br)cc2)[C@H]1C(=O)N1C(=O)OC[C@H]1Cc1ccccc1	0.351 (inactive)	-0.0241	0.393 (inactive)	0.358 (inactive)	-0.65 (inactive)	0.428 (inactive)	0.479	-0.495 (inactive)	0.0298 (inactive)	0.191	0.136	0.393	0.889	-0.486	-0.403	0.401	-0.728 (inactive)	-1.1	0.24	1.23 (inactive)
CN(C)CCCNC(=O)[C@@]1(c2ccc([N+](=O)[O-])cc2)CC(=O)N(CC23CC4CC(CC(C4)C2)C3)[C@@H]1c1ccc(CO)cc1	-3.6 (inactive)	0.885	0.924 (inactive)	-0.365 (inactive)	-0.788 (inactive)	-0.798 (inactive)	-2.28	-8.3 (active)	-2.09 (inactive)	0.357	-3.74	0.0309	-5.05	-3.8	-4.03	-1.58	0.303 (inactive)	-1.04	-2.33	-4.78 (inactive)
COc1ccc([Si](C)(C)[C@@H]2[C@@H](CCO)O[C@]3(C(=O)N(Cc4cccc(N5C(=O)c6ccccc6Oc6ccccc65)c4)c4ccccc43)[C@H]2C)cc1	0.705 (inactive)	0.0355	2.72 (inactive)	3.13 (inactive)	0.207 (inactive)	1.77 (inactive)	0.243	0.423 (inactive)	0.543 (inactive)	1.98	-0.799	-0.472	-3.38	-1.89	-4.32	-0.192	0.614 (inactive)	-0.954	-1.82	-1.82 (inactive)
COc1cc2c(cc1OC)CN(C(=O)[C@@H]1[C@H]3C(=O)O[C@H](c4ccccc4)[C@H](c4ccccc4)N3[C@H](c3ccccc3OCCO)[C@@]13C(=O)Nc1ccc(C#CC4(O)CCCCCC4)cc13)CC2	2.01 (inactive)	-0.2	3.46 (inactive)	2.47 (inactive)	1.26 (inactive)	2.21 (inactive)	0.454	1.73 (inactive)	0.934 (inactive)	2.25	0.74	-0.277	0.711	-0.292	-1.88	-0.612	1.3 (inactive)	-0.792	-1.31	-0.373 (inactive)
COc1ccc([Si](C)(C)[C@@H]2[C@@H](CCO)O[C@]3(C(=O)N(Cc4cccc(N5C(=O)c6cccc7cccc5c67)c4)c4ccccc43)[C@H]2C)cc1	-0.21 (inactive)	0.0449	3.33 (inactive)	3.66 (inactive)	-0.0486 (inactive)	2.34 (inactive)	0.0181	0.498 (inactive)	0.86 (inactive)	2.42	-1.03	0.421	-3.42	-1.32	-4.25	-0.543	0.145 (inactive)	-1.05	-1.77	-2.26 (inactive)
O=C1NCC(=O)N2[C@@H]1C[C@@H](C(=O)O)[C@H]2c1ccc(O)cc1	0.533 (inactive)	0.138	2.73 (inactive)	0.328 (inactive)	-3.02 (inactive)	-0.0173 (inactive)	-0.174	-1.92 (inactive)	-0.822 (inactive)	-1.29	0.391	-0.0074	-0.084	-2.79	-0.0676	0.429	-0.799 (inactive)	0.233	-0.775	0.249 (inactive)
C=CCNC(=O)[C@@H]1[C@H]2C(=O)O[C@H](c3ccccc3)[C@H](c3ccccc3)N2[C@H](c2ccccc2OCCO)[C@@]12C(=O)N(C(=O)OCCOC)c1ccc(C#CC3=CCCCC3)cc12	0.889 (inactive)	-0.0075	2.66 (inactive)	0.741 (inactive)	0.123 (inactive)	0.906 (inactive)	0.325	1.54 (inactive)	1.44 (inactive)	1.32	0.428	1.16	-0.555	-2.48	-2.4	-0.149	1.74 (inactive)	-1.01	-1.82	-0.996 (inactive)
